Screening data deposited in PubChem BioAssay by The Scripps Research Institute Molecular Screening Center.
Most compounds without a hit are left out; they make up all but 2.6% or so of the library.
Ba/F3 V617F tox – lowers viability of Ba/F3 cells expressing EpoR and JAK2V617F. hit rate 1.1% among 220,000. inhibition, % at 5.6 µM. ATP luminescence;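 active = inhibition above the campaign mean plus 3 SD over all tested compounds, cut at about 24% in these data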;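 also: cytokine-independent growth of Ba/F3 cells driven by EpoR plus mutant JAK2; 0% = DMSO-treated cells and 100% = JAK inhibitor I control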
KLF5 inhibitor – inhibitors of KLF5 expression. hit rate 0.23% among 290,000. AID 1700. inhibition, % at 5 µM. DLD-1 KLF5 promoter-luciferase reporter, luminescence;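 active = inhibition above a per-plate limit of that plate's mean compound inhibition plus 3 SD, cut at about 60% in these data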;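 also: 0% = DMSO wells and 100% = LY294002 at 200 µM; higher means less KLF5 promoter-driven luciferase light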
IEC-6 tox – kills IEC-6 intestinal cells in KLF5 counter-screen. IEC-6 cytotoxicity, luminescence viability. inhibition, % at 5 µM. hit rate 0.78% among 290,000;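 also: 0% = plate median of test compound wells and 100% = cytotoxic reference compound wells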
DNA FID counter – displaces DNA intercalator in HCV helicase counter-screen. DNA fluorescent intercalator displacement, fluorescence. inhibition, % at 7.9 µM. hit rate 0.17% among 290,000; in the data active = inhibition above about 37%;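 also: 0% = vehicle and 100% = reference compound; higher means more ethidium bromide displaced from hairpin DNA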
GPR7 antag – antagonists of human GPR7 (neuropeptides B/W receptor 1); P48145; inhibition, % at 4.4 µM; GPR7-expressing cells, fluorescence antagonist assay; hit rate 1.1% among 290,000; AID 1861; in the data active = inhibition above about 16%, passing the limit was not always enough;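 also: cells stimulated with the agonist NPW; 0% = agonist with vehicle and 100% = vehicle without agonist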
Target sequence (P48145 whole entry, looked up): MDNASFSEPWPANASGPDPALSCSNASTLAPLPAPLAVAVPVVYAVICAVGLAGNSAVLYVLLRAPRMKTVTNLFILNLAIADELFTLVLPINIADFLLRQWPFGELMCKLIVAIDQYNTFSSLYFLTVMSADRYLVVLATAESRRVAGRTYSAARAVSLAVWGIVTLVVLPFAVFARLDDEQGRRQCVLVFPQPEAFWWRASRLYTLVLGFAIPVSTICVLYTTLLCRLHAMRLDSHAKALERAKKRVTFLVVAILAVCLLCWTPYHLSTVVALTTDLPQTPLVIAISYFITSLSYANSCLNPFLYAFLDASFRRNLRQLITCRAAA
BaF3 parental – reduces parental Ba/F3 cell viability, JAK2V617F counter-screen; CellTiter-Glo ATP luminescence; inhibition, % at 5.6 µM; AID 1486; hit rate 1.1% among 220,000;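 active = inhibition above a per-campaign cutoff, the mean inhibition of all tested compounds plus 3 SD, cut at about 27% in these data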;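 also: 0% = DMSO wells and 100% = JAK Inhibitor I control wells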
GPR7 antag conf – confirmation of human GPR7 antagonists; AID 1952; inhibition, % at 4.4 µM; shares compounds with GPR7 antag; GPR7-expressing cells, calcium fluorescence antagonist mode; hit rate 52% among 2,400; in the data active = inhibition above about 24%;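 also: stimulated with the GPR7 agonist NPW; 0% = agonist plus vehicle and 100% = vehicle alone without agonist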
MCHR1 antag – MCHR1 (human) antagonism in GPR7 counter-screen; shares compounds with GPR7 antag; MCHR1-expressing cells, fluorescence antagonist assay; inhibition, % at 4.4 µM; hit rate 62% among 2,400; AID 2148;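 also: 0% = vehicle with agonist and 100% = vehicle without agonist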
* hit, by the source's call; nt = no result given. Rule as the data show it, unless noted: active = inhibition above about 22%; inactive = the rest.

SMILES | Ba/F3 V617F tox | KLF5 inhibitor | IEC-6 tox | DNA FID counter | GPR7 antag | BaF3 parental | GPR7 antag conf | MCHR1 antag
CC(NCCC1(Cc2ccccc2Cl)CCOC(C)(C)C1)c1cccs1 (configuration not stated) | -1 | -2 | 0 | 34 | 28* | -3 | 31* | 20
Cn1cccc1/C=C(/C#N)c1ccc(F)cc1 | -2 | -4 | 5 | -1 | 26* | 2 | 0 | 9
CN(C)S(=O)(=O)c1ccc(NC(=O)CSc2n[nH]c(=O)n2C2CC2)cc1 | 2 | 0 | -3 | -8 | -10 | 3 | nt | nt
CN1CCN(c2ccccc2NC(=O)COc2ccccc2)CC1 | 1 | -10 | -6 | 1 | 22* | 3 | 15 | 12
Cc1ccc(CC(=O)Nc2ccncc2)cc1 | 36* | -12 | 2 | 2 | 33* | 42* | 2 | 40*
O=C(COC(=O)/C=C/c1ccc(Cl)cc1)NCCc1ccccc1 | -2 | -10 | -2 | -10 | 21* | 6 | -1 | -1
CC1=C(C(=O)OC(C)(C)C)C(c2ccc3ccccc3c2)NC(=O)N1C (configuration not stated) | nt | -49 | -4 | -31 | -10 | nt | nt | nt
Nc1[nH]n(-c2ccccc2)c(=O)c1N=Nc1ccc2c(c1)OCCO2 | -1 | -125 | 5 | 6 | -4 | 2 | nt | nt
O=C(O)CC(NC(=O)C1c2ccccc2Oc2ccccc21)c1ccc(Cl)cc1 (configuration not stated) | 0 | -11 | -8 | -31 | 35* | 4 | 3 | 4
CCCCNCCOc1ccccc1-c1ccccc1 | -2 | 18 | -3 | 27 | 22* | 6 | 27* | 29*
COc1ccc2oc(C(=O)NC3CCCCC3)c(C)c2c1 | nt | -160 | 7 | -42 | 29* | nt | 20 | 30*
Nn1c(SCc2nc3ccccc3[nH]2)nnc1C1CCCCC1 | 0 | -11 | 4 | -8 | 22* | 5 | 13 | -3
CCn1c(N2CCN(C(=O)c3ccco3)CC2)nc2ccccc21 | nt | -24 | 1 | -15 | -6 | nt | nt | nt
COc1ccc(N2CCN(CC(=O)Nc3sccc3C#N)CC2)cc1 | -3 | -14 | -8 | -4 | 24* | 3 | 34* | 36*
O=C(c1ccccc1)C1C(c2ccccc2)C1[N+](=O)[O-] (configuration not stated) | 9 | -26 | 12 | -3 | -8 | -9 | nt | nt
CCC(c1nnnn1Cc1ccco1)N1CCN(c2cc(Cl)ccc2C)CC1 (configuration not stated) | 2 | 8 | 6 | -30 | 23* | 4 | 30* | 52*
COc1cc(OC)c(OC)cc1CCC(C)NCCC(c1ccccc1)c1ccccc1 (configuration not stated) | nt | -30 | 13 | 28 | 60* | nt | 55* | 49*
CC(C)c1nc2n[nH]c(N)c2c2c1CSC(C)(C)C2 | 3 | 5 | -4 | -5 | -13 | 4 | nt | nt
CC(=O)Oc1cccc(N2C(=O)c3cccc4c([N+](=O)[O-])ccc(c34)C2=O)c1 | nt | -26 | 11 | -9 | 60* | nt | 54* | 36*
Oc1ccc(COCc2ccccc2)c2cccnc12 | 9 | -4 | 3 | -3 | -4 | 1 | nt | nt
CC(=O)c1c(C)[nH]c(C(=O)NC2CCSc3ccccc32)c1C (configuration not stated) | nt | -11 | 6 | -31 | 4 | nt | nt | nt
CC(C)N(C(C)C)S(=O)(=O)c1ccc(N2CCc3ccccc3C2)nc1 | nt | -67 | 11 | -16 | 21* | nt | 16 | 63*
Cn1c(/C=C/c2ccccc2)nc2ccccc2c1=O | nt | -102 | 3 | -11 | 7 | nt | nt | nt
Cc1ccc(C(=O)N/N=C\c2ccc(-c3ccc([N+](=O)[O-])cc3)o2)cn1 | -2 | -7 | 5 | -11 | 15 | 1 | nt | nt
Cc1ccc2nc(N(CCCN(C)C)C(=O)c3ccc(S(=O)(=O)N4CCc5ccccc5C4)cc3)sc2c1 | nt | -16 | -6 | 28 | 32* | nt | 44* | 33*
SMILES | Ba/F3 V617F tox | KLF5 inhibitor | IEC-6 tox | DNA FID counter | GPR7 antag | BaF3 parental | GPR7 antag conf | MCHR1 antag
Cn1c(=O)c(=O)n(C)c2cc(S(=O)(=O)N3CC(=O)N(CCc4ccccc4)C(=O)C3)ccc21 | -9 | 0 | -9 | 0 | 23* | 4 | -1 | 1
COc1ccc(CC(=O)N2CCOCC2)cc1OC | -1 | -15 | 4 | 3 | 7 | 0 | nt | nt
Cc1cc2cc(CNC(=S)Nc3ccc(OC(F)F)cc3)ccc2n1C | 1 | 8 | -8 | -1 | 50* | 6 | -12 | 51*
CC(Sc1nnc(-c2cccs2)n1Cc1ccccc1)C(=O)NCc1ccc2c(c1)OCO2 (configuration not stated) | 1 | -42 | -5 | -29 | 26* | 7 | 19 | 19
O=C(Cc1cccc2ccccc12)N1CC[C@@]2(O)CCCC[C@H]2C1 | -1 | -11 | -3 | -23 | -2 | -6 | nt | nt
CC1(C)C2CCC1(C)C(OCCNCCOC(=O)Nc1ccccc1)C2 (configuration not stated) | -1 | -11 | 2 | -33 | 10 | -2 | nt | nt
CN(CCC#N)C(=O)COC(=O)c1ccc(CNS(=O)(=O)c2ccc(F)c(Cl)c2)cc1 | -1 | -7 | -11 | -11 | -9 | 2 | nt | nt
COc1ccc(CN2CCc3c([nH]c4ccccc34)C2)cc1Br | nt | -31 | -2 | 10 | 42* | nt | 52* | 38*
Cc1nn(-c2ccccc2)c(Cl)c1C(=O)OCC(=O)NCCc1ccccc1 | nt | 9 | 3 | -43 | -6 | nt | nt | nt
CCOC(=O)C1(CCCc2ccccc2)CCN(C2CCSCC2)CC1 | 1 | 0 | -3 | 11 | 43* | 6 | 50* | 33*
COC(=O)CN(c1cc(C(F)(F)F)ccc1Cl)S(C)(=O)=O | 0 | -13 | -4 | 0 | -7 | 2 | nt | nt
Cc1nc(/N=C(\N)NC(=O)c2ccccc2)nc2ccccc12 | 1 | -16 | 4 | -3 | -9 | 4 | nt | nt
O=C(CN1CCN(c2ccccn2)CC1)N1CC(O)CO1 (configuration not stated) | 1 | 6 | -4 | -4 | -7 | 9 | nt | nt
Cc1c(C(=O)N2CCN(Cc3ccc4c(c3)OCO4)CC2)sc2ncnc(N3CCN(c4ccccc4F)CC3)c12 | nt | 3 | -2 | -37 | 75* | nt | 55* | 82*
CC(=O)OC1COC(N2CCc3ccccc32)C(OC(C)=O)C1OC(C)=O (configuration not stated) | -4 | -19 | -6 | -2 | 2 | -1 | nt | nt
COc1ccc(N(C(=O)c2ccncc2)S(=O)(=O)c2ccccc2)cc1 | nt | -4 | -1 | -17 | -12 | nt | nt | nt
Cc1ccc(C23CC4CC(CC(NC(=O)NCCN(C)C)(C4)C2)C3)cc1 | -5 | -29 | 4 | 12 | 4 | 0 | nt | nt
